Screen size: about 310,000 compounds; about 14,000 (4.5%) showed an effect of 50% or more. Effects have a minus sign here. This excerpt belongs to a sample that is enriched for strong results.
These compounds were tested against human ether-à-go-go-related gene (hERG) potassium channel (human, UniProt Q12809) (assay: primary screen, population patch clamp on CHO cells stably expressing hERG; higher = less effect of the substance).
Chain of human ether-à-go-go-related gene (hERG) potassium channel (Q12809 whole entry, looked up): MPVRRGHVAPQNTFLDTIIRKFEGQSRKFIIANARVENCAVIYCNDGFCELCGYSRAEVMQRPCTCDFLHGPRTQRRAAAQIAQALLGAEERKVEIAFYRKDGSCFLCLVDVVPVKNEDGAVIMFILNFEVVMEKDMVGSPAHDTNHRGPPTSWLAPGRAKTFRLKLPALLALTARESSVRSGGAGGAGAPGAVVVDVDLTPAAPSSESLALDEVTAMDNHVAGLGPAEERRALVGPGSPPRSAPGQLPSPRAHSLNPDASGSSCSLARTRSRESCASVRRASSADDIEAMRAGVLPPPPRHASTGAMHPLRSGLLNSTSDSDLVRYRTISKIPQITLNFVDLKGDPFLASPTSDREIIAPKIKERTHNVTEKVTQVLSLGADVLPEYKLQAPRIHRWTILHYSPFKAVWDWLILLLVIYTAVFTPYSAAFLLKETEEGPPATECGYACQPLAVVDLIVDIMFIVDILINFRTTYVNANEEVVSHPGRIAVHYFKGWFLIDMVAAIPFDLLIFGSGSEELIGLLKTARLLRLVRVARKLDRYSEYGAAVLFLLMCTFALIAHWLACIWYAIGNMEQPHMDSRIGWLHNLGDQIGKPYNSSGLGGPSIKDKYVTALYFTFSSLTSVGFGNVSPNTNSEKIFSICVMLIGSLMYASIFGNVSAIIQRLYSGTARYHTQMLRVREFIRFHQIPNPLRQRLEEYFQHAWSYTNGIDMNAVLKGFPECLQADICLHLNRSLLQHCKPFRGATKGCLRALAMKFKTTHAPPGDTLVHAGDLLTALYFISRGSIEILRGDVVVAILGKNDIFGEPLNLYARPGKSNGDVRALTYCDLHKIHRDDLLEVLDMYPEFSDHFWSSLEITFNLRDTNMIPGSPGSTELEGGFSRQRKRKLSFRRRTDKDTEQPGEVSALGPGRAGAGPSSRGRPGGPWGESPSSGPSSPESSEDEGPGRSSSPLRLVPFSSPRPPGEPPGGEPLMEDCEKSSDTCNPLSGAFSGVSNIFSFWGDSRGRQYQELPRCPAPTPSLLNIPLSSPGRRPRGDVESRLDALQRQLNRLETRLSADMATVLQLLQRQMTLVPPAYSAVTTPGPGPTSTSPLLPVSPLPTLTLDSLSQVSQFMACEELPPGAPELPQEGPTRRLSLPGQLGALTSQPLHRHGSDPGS
O=C(O)/C=C/c1cn(Cc2ccccc2)nc1-c1cccnc1 was tested, and the “hERG current change (%, negative = inhibition) at 10uM” value was 12%.
With Nc1ccc(C(=O)OCc2ccncc2)cc1[N+](=O)[O-] the “hERG current change (%, negative = inhibition) at 10uM” value was -28.7%.
With COc1cccc(CNC(=O)CCCc2nnc3n(C)c(=O)c4sccc4n23)c1 the “hERG current change (%, negative = inhibition) at 10uM” value was -22.2%.
In the case of CN(C)C(=O)CCC(=O)N(C)CC1CCCN(CCc2ccc(F)cc2)C1 (stereo not drawn), the “hERG current change (%, negative = inhibition) at 10uM” value is reported as -38.1%.
In the case of CCCCCn1c(SCC#N)nc2cc(C(=O)NCC3CCCO3)ccc2c1=O (stereo not drawn), the “hERG current change (%, negative = inhibition) at 10uM” value is reported as -52.7%.
Cc1ccc(CN2CC(C(=O)Nc3cccc(S(=O)(=O)N4CCCCC4)c3)CC2=O)cc1 (stereo not drawn) was tested, and the “hERG current change (%, negative = inhibition) at 10uM” value was 6.85%.
O=C(c1ccc(Cl)cc1)C(CN1CCCC1)c1ccccc1 (stereo not drawn) was tested, and the “hERG current change (%, negative = inhibition) at 10uM” value was -10.3%.
With C[n+]1ccc(C(=O)N/N=C/c2ccco2)cc1.[I-] the “hERG current change (%, negative = inhibition) at 10uM” value was 26.7%.
With COc1cccc(C(=O)NCCCn2ccnc2)c1 the “hERG current change (%, negative = inhibition) at 10uM” value was 7.29%.
In the case of Cc1ccc(NC(=O)C2(N3CCC3=O)CCCCC2)cc1, the “hERG current change (%, negative = inhibition) at 10uM” value is reported as 6.92%.
In the case of Cc1ccc(NC(=O)c2ccc(NCCCN3CCC(C)CC3)c([N+](=O)[O-])c2)c(C)c1, the “hERG current change (%, negative = inhibition) at 10uM” value is reported as -19.4%.
For CC1CCN(CCCCOc2ccc([N+](=O)[O-])cc2)CC1, the “hERG current change (%, negative = inhibition) at 10uM” value was -74.7%.
In the case of Cl.O=C(O)CN1C2=NCCCN2c2ccccc21, the “hERG current change (%, negative = inhibition) at 10uM” value is reported as 16.1%.
In the case of Cc1ccc(CCNS(=O)(=O)c2cc3c(cc2C)n(C)c(=O)c(=O)n3C)cc1, the “hERG current change (%, negative = inhibition) at 10uM” value is reported as -30.8%.
CC1CCCN(C(=O)C2CCN(Cc3ccc4c(c3)OCO4)CC2)C1.O=C(O)C(=O)O (stereo not drawn) was tested, and the “hERG current change (%, negative = inhibition) at 10uM” value was -0.604%.
With CCc1c(C)nc2ncnn2c1N1CCC(C(=O)N2CCN(c3ccc(F)cc3)CC2)CC1 the “hERG current change (%, negative = inhibition) at 10uM” value was -67.9%.
COc1ccc(CNC(=O)c2cc3c(=O)n4ccccc4nc3n(Cc3cccnc3)c2=N)cc1 was tested, and the “hERG current change (%, negative = inhibition) at 10uM” value was -58.6%.
With Cl.c1ccc(Nc2nc(N3CCOCC3)c3ccccc3n2)cc1 the “hERG current change (%, negative = inhibition) at 10uM” value was -14.2%.
In the case of O=C1CC2(CCCC2)Oc2ccc(Cl)cc21, the “hERG current change (%, negative = inhibition) at 10uM” value is reported as 8.19%.
OC(COC(c1ccccc1)c1ccccc1)CN1CCOCC1 (stereo not drawn) was tested, and the “hERG current change (%, negative = inhibition) at 10uM” value was -5.77%.
With CCS(=O)(=O)c1nc(S(=O)(=O)c2ccc(Cl)cc2)c(N2CCC3(CC2)OCCO3)s1 the “hERG current change (%, negative = inhibition) at 10uM” value was -51.5%.
CCn1c(SCc2nc3ccccc3c(=O)[nH]2)nnc1-c1ccncc1 was tested, and the “hERG current change (%, negative = inhibition) at 10uM” value was -11.7%.
With O=C(COC(=O)/C=C/c1ccc(S(=O)(=O)N2CCOCC2)cc1)NCc1ccc(Cl)cc1 the “hERG current change (%, negative = inhibition) at 10uM” value was 1.35%.
In the case of CC(C)CCN1CCN(Cc2nc3ccccc3s2)CC1CCO (stereo not drawn), the “hERG current change (%, negative = inhibition) at 10uM” value is reported as -41.4%.
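Also: peak tail current of the secondary pulse compared with the same well before compound.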
